Bioassay records as filed in PubChem BioAssay.
An excerpt weighted towards active compounds, which were near 3.2% of everything screened.
Sm TGR block – S. mansoni TGR enzyme inhibition. Q962Y6. purified TGR, DTNB reduction, TNB absorbance 405 nm. 3% of 360,000 active. Potency, µM (titrated, usually from 114 µM), without a hit: at the highest dose activity change, negative = inhibition, most hits filed as inhibitors; further: nearly all actives have a fitted effect of over 60% in size
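TGR 20 nM + NADPH 100 uM (dispensed conc.), cpd preinc 15 min RT; start with NADPH (500 uM addition) then DTNB (15 mM addition). Kinetic TNB absorbance, 405 nm filter. Four-parameter Hill fit across titration.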
AmpC inh no detg – blocks E. coli AmpC beta-lactamase in detergent-free assay; P00811; AmpC nitrocefin hydrolysis, absorbance 480 nm, 0.0001% Triton; Potency, µM (titrated, usually from 57.1 µM), inactives show at the highest dose activity change, negative = inhibition, hits mostly inhibitors; 0.52% of 330,000 active;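 further: plate controls were no compound for no effect and no enzyme for full effect; nearly all actives have a fitted effect of over 20% in size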
Target sequence (P00811 whole entry, looked up): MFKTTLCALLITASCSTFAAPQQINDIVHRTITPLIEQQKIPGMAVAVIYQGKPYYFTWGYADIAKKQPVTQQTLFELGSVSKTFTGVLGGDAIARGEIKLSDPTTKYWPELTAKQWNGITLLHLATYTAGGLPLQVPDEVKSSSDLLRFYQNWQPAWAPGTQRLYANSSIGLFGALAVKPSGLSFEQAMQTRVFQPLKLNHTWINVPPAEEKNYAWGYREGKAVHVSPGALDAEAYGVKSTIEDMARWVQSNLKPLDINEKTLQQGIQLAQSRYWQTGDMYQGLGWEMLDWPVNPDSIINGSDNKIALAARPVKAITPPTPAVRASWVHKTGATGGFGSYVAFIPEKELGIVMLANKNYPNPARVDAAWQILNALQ
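20 mM phosphate pH 7.0 + 0.01% (detergent screen) or 0.0001% Triton X-100; 5.3 nM AmpC reagent; cpd preinc 15 min RT; nitrocefin (800 uM stock) to start; A480 q20 s × 4 min; Activity was normalised to no-enzyme and no-compound control wells.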
RE007 growth inh – less growth of the S. pombe RE007 Vpr strain; Potency, µM (top dose mostly 92.2 µM), without a hit: at the highest dose activity change, negative = less growth, actives largely listed as inhibitors; S. pombe RE007 Vpr strain, BacTiter-Glo ATP luminescence, 24 h; AID 651644; 0.21% of 360,000 active; active means well fitted falling curve with a large enough effect; inconclusive means small, poorly fitted or top-dose-only effect; inactive means no such curve, though single readings can be large or run the other way; further: nearly all actives have a fitted effect of over 50% in size
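Fission yeast strain RE007, carrying one chromosomally integrated HIV-1 vpr copy, was seeded at OD 0.01 in PMG+AL medium with 23 nL pinned compound. After 24 h at 30 °C and 99% humidity, viability was read by BacTiter-Glo luminescence.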
AMA1-RON2 inh – disrupts binding of P. falciparum AMA1 to RON2; AlphaScreen AMA1-biotinylated RON2 peptide binding; Potency, µM (top dose mostly 58.2 µM), for inactives: at the top dose activity change, negative = inhibition, actives largely listed as inhibitors; 0.2% of 360,000 active; AID 720542;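 further: 0% = vehicle wells and -100% = peptide control; nearly all actives have a fitted effect of over 45% in size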
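AMA1 (3D7) with his tag at 25 nM final met compounds first, then biotinylated RON2 peptide at 25 nM; detection used donor plus acceptor beads, 10 µg/mL apiece, read by AlphaScreen after 30 min at room temperature.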
AmpC inh detg – blocks E. coli AmpC beta-lactamase in detergent assay; P00811; AmpC hydrolysis of nitrocefin, absorbance 480 nm, 0.01% Triton; Potency, µM (titrated, usually from 114 µM), without a hit: top-dose activity change, negative = inhibition, hits mostly inhibitors; 0.041% of 370,000 active;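 further: 0% = no-compound wells and -100% = no-enzyme wells; nearly all actives have a fitted effect of over 25% in size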
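AmpC (5.3 nM in the dispensed reagent) in 20 mM phosphate pH 7.0 with 0.01% (detergent screen) or 0.0001% Triton X-100 was preincubated with compounds for 15 min at room temperature. Nitrocefin was then added from an 800 uM solution, and hydrolysis was followed at 480 nm.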
Numbers without * were called inactive; [ ] = remark or other dose. Unless noted, the call rests on the fitted dose curve; in most records, active means well fitted curve in the direction sought with a large enough effect; inconclusive means small, poorly fitted or top-dose-only effect, or another doubt; inactive means no such curve, though single readings can be large; an effect the other way counts as inactive or inconclusive. Unless noted, on the % scale 0 is the no-effect control and ±100 the full control effect; potency means the concentration at half of the fitted maximal effect.

Results for COC(=O)[C@]12CCCCC=C1N(Cc1cccc3ccccc13)C(=O)[C@H](CC(=O)NCc1cccs1)C2 ?
RE007 growth inh: 3.7%; AMA1-RON2 inh: -6.9%

How did Cc1cccc(NC(=O)CS(=O)(=O)c2nc(-c3ccccc3)cn2-c2cccc(Cl)c2)c1C do in these assays?
Sm TGR block: -1.5%; AmpC inh detg: 4.6%

How did Cc1sc2nc(CN(Cc3cccs3)C(=O)NC3CCCCC3)[nH]c(=O)c2c1C do in these assays?
Sm TGR block: -10.7%; AmpC inh no detg: -8.9%; RE007 growth inh: -7.2%; AMA1-RON2 inh: -10.7%; AmpC inh detg: 35.5µM*

Results for O=C(O)c1cc(-c2ccco2)nc2cc3ccccc3cc12 ?
Sm TGR block: 2.24µM*; AmpC inh no detg: -27.9%; RE007 growth inh: 2.3%; AMA1-RON2 inh: -14.7%; AmpC inh detg: 1.6%

What do the screens show for `COc1ccc2cc(-c3ccsc3)ncc2c1`?
Sm TGR block: 39.8µM*; AmpC inh no detg: -16.0%; RE007 growth inh: -13.7%; AMA1-RON2 inh: 10.1%; AmpC inh detg: -0.6%

What do the screens show for `CCCCCCCCCC(=O)O`?
AmpC inh no detg: -11.1%; RE007 growth inh: -19.1%; AMA1-RON2 inh: 6.9%

What do the screens show for `COc1ccc(CNC(=O)CCCOc2cc(=O)n(C)c3ccccc23)cc1`?
Sm TGR block: 1.0%; AmpC inh no detg: 20.6%; RE007 growth inh: 0.1%; AMA1-RON2 inh: -6.5%; AmpC inh detg: 1.0%

Results for CCSc1oc(-c2ccco2)nc1S(=O)(=O)c1ccc(C)cc1 ?
Sm TGR block: 39.8µM*; AmpC inh no detg: -26.0%; RE007 growth inh: -0.8%; AMA1-RON2 inh: -26.0%; AmpC inh detg: 2.2%

What do the screens show for `CC(=O)c1cc(-c2ccccc2)n(CC(=O)Nc2ccc(C)c(C)c2)c1C`?
Sm TGR block: 17.8%; AmpC inh no detg: 11.2µM*; RE007 growth inh: 1.2%; AMA1-RON2 inh: 1.2%[11.6 µM]; AmpC inh detg: 1.6%

What do the screens show for `CCSc1nc2sc3c(c2c2[n+]1CC(CBr)O2)CCCC3` (stereo not given)?
Sm TGR block: 44.7µM*; AmpC inh no detg: 62.5%; RE007 growth inh: 1.8%; AMA1-RON2 inh: 0.7%; AmpC inh detg: 2.1%

What do the screens show for `COc1cccc(CN2CCNC(=O)C2CC(=O)NCC2CCOCC2)c1` (stereo not given)?
Sm TGR block: 35.5µM*; AmpC inh no detg: 60.8%; RE007 growth inh: 5.4%; AMA1-RON2 inh: 36.9%; AmpC inh detg: 0.8%

How did CCOC(=O)c1ccc(N2C(=O)c3n[nH]c(C)c3C2c2ccc(OCC)cc2)cc1 (stereo not given) do in these assays?
Sm TGR block: 0.4%; AmpC inh detg: 4.0%

What do the screens show for `COCCCNC(=O)C(Cc1ccccc1)NS(=O)(=O)c1ccc2c(c1)c(=O)n(C)c(=O)n2C` (stereo not given)?
Sm TGR block: 0.4%; AmpC inh no detg: -23.3%; RE007 growth inh: inconclusive; AMA1-RON2 inh: 16.8%; AmpC inh detg: inconclusive

How did COc1ccc2cc(C#N)c(NC(C)C)nc2c1 do in these assays?
Sm TGR block: 1.2%; AmpC inh no detg: -4.2%; RE007 growth inh: 6.2%; AMA1-RON2 inh: -2.3%; AmpC inh detg: inconclusive

How did O=C1CS/C(=N/N=C/c2ccccc2)N1c1ccc(O)cc1 do in these assays?
Sm TGR block: 5.4%; AmpC inh no detg: -11.4%; RE007 growth inh: 5.3%; AMA1-RON2 inh: 7.8%; AmpC inh detg: inconclusive

How did COc1ccc(-c2csc(NC(=O)CSc3ccc(Br)cc3)n2)c(OC)c1 do in these assays?
Sm TGR block: -20.7%; AmpC inh no detg: 35.5µM*; RE007 growth inh: 7.0%; AMA1-RON2 inh: -16.1%; AmpC inh detg: -1.2%

How did Nc1nc2c(s1)COc1ccccc1-2 do in these assays?
Sm TGR block: 0.0%; AmpC inh no detg: -17.0%; RE007 growth inh: -20.4%; AMA1-RON2 inh: 15.4%; AmpC inh detg: 6.1%

How did N#Cc1cn(-c2ccccc2)nc1-c1ccco1 do in these assays?
Sm TGR block: 44.7µM*; AmpC inh no detg: -19.9%; RE007 growth inh: 1.0%[3.69 µM]; AMA1-RON2 inh: -18.5%; AmpC inh detg: inconclusive

Results for COc1ccc(-c2cc(C(=O)Nc3c(C)n(C)n(-c4ccccc4)c3=O)c3ccccc3n2)cc1 ?
Sm TGR block: 5.1%; AmpC inh no detg: 148.5%; RE007 growth inh: 1.7%; AMA1-RON2 inh: 0.8%; AmpC inh detg: 8.7%

What do the screens show for `Cc1[nH]n(-c2ccccc2)c(=O)c1C(C[N+](=O)[O-])c1ccccc1Cl` (stereo not given)?
Sm TGR block: 28.6%; AmpC inh no detg: -38.9%; RE007 growth inh: 31.6µM*; AMA1-RON2 inh: -20.9%; AmpC inh detg: -10.5%

What do the screens show for `Cc1nc2c(c(=O)n1Cc1ccccc1Cl)c1nc3ccccc3nc1n2Cc1ccco1`?
Sm TGR block: 2.82µM*; AmpC inh no detg: -1.1%; AmpC inh detg: -6.3%

What do the screens show for `NS(=O)(=O)c1cccc(NC(=O)c2cc(-c3cccs3)nc3ccccc23)c1`?
Sm TGR block: -6.1%; AmpC inh no detg: 17.8µM*; RE007 growth inh: -0.6%; AMA1-RON2 inh: -9.7%; AmpC inh detg: 9.6%

How did CCN(CC)CCCn1c(=S)[nH]c2cc(Cl)ccc2c1=O do in these assays?
Sm TGR block: -1.1%; AmpC inh no detg: 28.2µM*; RE007 growth inh: -6.9%; AMA1-RON2 inh: -0.9%; AmpC inh detg: inconclusive

What do the screens show for `CSc1ccc(-c2nc3cccc(C)n3c2Nc2ccc(Cl)cc2)cc1`?
Sm TGR block: 19.0%; AmpC inh detg: 13.5%

How did Cc1nc(C)c(-c2ccc(SCC(=O)Nc3ccc(Cl)c(Cl)c3)nn2)s1 do in these assays?
Sm TGR block: 7.7%; AmpC inh detg: 7.6%

Results for CNS(=O)(=O)c1cn(CC(=O)Nc2ccc(OC)cc2OC)cc1S(=O)(=O)NC ?
Sm TGR block: 5.2%; AmpC inh detg: 20.3%

Results for COc1cc(OC)c(N(C)S(=O)(=O)c2cccc(C(=O)OCC(=O)c3c[nH]c4ccccc34)c2)cc1Cl ?
Sm TGR block: 5.8%; AmpC inh no detg: 3.98µM*; RE007 growth inh: 4.7%; AMA1-RON2 inh: 17.9%; AmpC inh detg: inconclusive

Results for COc1ccccc1C(=O)N(Cc1cccs1)C1CCS(=O)(=O)C1 (stereo not given) ?
Sm TGR block: 7.0%; AmpC inh no detg: 28.8%; RE007 growth inh: -3.2%; AMA1-RON2 inh: -15.3%; AmpC inh detg: -4.9%

How did COC(=O)CCC(=O)OC1(C)C(=O)C2=CN(Cc3ccc(OC)cc3)C(c3ccc(OC)cc3)=CC2=C(Br)C1=O (stereo not given) do in these assays?
RE007 growth inh: -1.1%; AMA1-RON2 inh: -4.7%

Results for CCS(=O)(=O)c1cc([N+](=O)[O-])c(Sc2ccccc2NC(C)=O)s1 ?
Sm TGR block: 2.82µM*; AmpC inh no detg: -18.4%; RE007 growth inh: 7.9%; AMA1-RON2 inh: 10.7%; AmpC inh detg: -0.4%

How did O=C(O)CC1c2ccccc2S(=O)(=O)N1Cc1ccccc1 (stereo not given) do in these assays?
Sm TGR block: 40.0%; AmpC inh no detg: -30.9%; RE007 growth inh: -1.9%; AMA1-RON2 inh: 7.9%; AmpC inh detg: 3.3%
